# According to PubChem BioAssay (NCATS):
# Records with an inconclusive call do not appear. Where a call stands in place of a potency, no number is given. Calls of active or inactive are those of the source. Calls come from the whole dose curve; as a rule, active = well fitted inhibition curve with a large enough effect; inconclusive = small, poorly fitted or top-dose-only effect; inactive = flat fitted curve, though single readings scatter. *1 amine or outer side, *2 acyl side, *3 side chain or, on linkers, in order; H or OH if unused. Where a SMILES comes first, the peptide text is derived from it. [ ]: non-standard residue; d: D form. X4 = CC(C)=CCc1cc(C(O)C(N[*:1])C(=O)[*:2])ccc1O
# Molecular target: Calcium and integrin-binding protein 1 (Homo sapiens) (UniProt Q99828)
# Experiment: Primary qHTS for Identification of Calcium Integrin Binding Protein 1 (CIB1) Competitor (AID 1508620); note: top concentration of the series differs between compounds
# Conditions: CIB1-GST / FITC-alphaIIb peptide fluorescence polarization; series mostly up to 114 µM
# Summary of the method: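 Fluorescence polarization competition: GST-tagged CIB1 (1 uM final) preincubated with compound 15 min at room temperature, then FITC-labelled alphaIIb peptide (100 nM final) added. After 15 min at room temperature, polarization read at Ex 480/Em 540.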
# Chain of Calcium and integrin-binding protein 1 (Homo sapiens) (Q99828 whole entry, looked up): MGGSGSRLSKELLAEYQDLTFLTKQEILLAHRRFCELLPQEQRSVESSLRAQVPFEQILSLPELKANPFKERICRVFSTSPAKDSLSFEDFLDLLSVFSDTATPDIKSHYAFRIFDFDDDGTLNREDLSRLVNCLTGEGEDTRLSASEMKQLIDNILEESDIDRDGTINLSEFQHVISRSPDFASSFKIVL
row,Compound,Potency
1,Oc1ccc2nc(CN3CCC(Cc4ccccc4F)CC3)[nH]c2c1,inactive
2,O=C(CC(c1ccccc1)c1ccccc1)N1CCN(C(c2ccccc2)c2ccccc2)CC1,inactive
3,CC(=O)/C=C/[C@H]1[C@](C)(O)[C@@H](O)[C@H](OC(C)=O)C2C(C)(C)CCC[C@@]21C (some centres undefined),inactive
4,CCCCC1CCN(CCCC(=O)c2ccccc2C)CC1,inactive
5,C[C@@H]1CC[C@]2(C(=O)O)CC[C@]3(C)C(=CCC4[C@@]5(C)C[C@@H](O)[C@H](O)[C@@](C)(CO)C5CC[C@]43C)C2[C@]1(C)O (some centres undefined),inactive
6,CN1CCN(Cc2ccc(-c3cnc4[nH]cc(-c5ccc6[nH]ccc6c5)c4c3)cc2)CC1,inactive
7,COC(=O)c1ccccc1O[C@@H]1O[C@H](CO)[C@@H](O)[C@H](O)[C@H]1O[C@@H]1O[C@@H](C)[C@H](O)[C@@H](O)[C@H]1O,inactive
8,CC12CCC3c4ccc(O)cc4CCC3C1CC(OC1OC(C(=O)O)C(O)C(O)C1O)C2O (centres undefined),inactive
9,CC(=O)OC1CC2C3(C)CCC(OC(=O)CC(=O)O)C(C)(C)C3CCC2(C)C2(C)CCC(C3(C)CCC(=O)O3)C12 (centres undefined),inactive
10,OC[C@H]1O[C@@H](OCCc2ccccc2)[C@H](O[C@@H]2OC[C@](O)(CO)[C@H]2O)[C@@H](O)[C@@H]1O,inactive
11,O=C(O)/C=C/c1ccc(O)c(O[C@@H]2O[C@H](CO)[C@@H](O)[C@H](O)[C@H]2O)c1,inactive
12,CC1=CC(=O)CC(C)(CO)C1(O)/C=C/C(C)O[C@@H]1O[C@H](CO)[C@@H](O)[C@H](O)[C@H]1O (some centres undefined),inactive
13,COc1c(Nc2ncc(Cl)c(N[C@H]3[C@@H](C(N)=O)[C@@H]4C=C[C@H]3C4)n2)ccc2c1CC[C@@H](N1CCOCC1)CC2,inactive
14,CO[C@H]1/C=C/C=C/C=C/C[C@H](OC(=O)[C@@H](C)NC(=O)C2CCCCC2)[C@H](C)[C@@H](O)/C(C)=C/CCc2cc(O)cc(c2)NC(=O)C1,inactive
15,CC/C=C\CCO[C@@H]1O[C@H](CO[C@@H]2OC[C@H](O)[C@H](O)[C@H]2O)[C@@H](O)[C@H](O)[C@H]1O,inactive
16,CC1(C)CCCC2(C)C=C(C(=O)O)C(O)CC12 (centres undefined),inactive
17,CC(=O)O[C@H]1CC[C@H](C)[C@@]2(C)[C@H](OC(C)=O)c3c(C)coc3C(=O)[C@H]12,inactive
18,C=C1C(=O)OC2CC3(C)C(CC12)C(C)=CC(O)C3OC(C)=O (centres undefined),inactive
19,COc1cc(/C=C/C(=O)O[C@H]2[C@H](O)[C@@H](CO)O[C@@]2(CO)O[C@H]2O[C@H](CO)[C@@H](O)[C@H](O)[C@H]2O)ccc1O,inactive
20,CCC1=CC2CN(C1)Cc1c([nH]c3ccccc13)[C@@](C(=O)OC)(c1cc3c(cc1OC)N(C)[C@H]1[C@@](O)(C(=O)OC)[C@H](OC(C)=O)[C@]4(CC)C=CCN5CC[C@]31[C@@H]54)C2 (some centres undefined),inactive

row,Compound,Potency
1,CC(=O)c1cc2c(cc1O)OC(C)(C)C=C2,inactive
2,N#Cc1ccc(C(=O)N2CCC3(CC2)N=C(N)c2c(F)ccc(F)c2N3)cn1,inactive
3,C[C@@H]1[C@H]2[C@H](O[C@@H]3O[C@H](CO)[C@@H](O)[C@H](O)[C@H]3O)OC=C(C(=O)O)[C@H]2C[C@@H]1O,inactive
4,CNC(C)C(=O)NC(C(=O)N1CCCC1c1nc(C(=O)c2ccc(F)cc2)cs1)C1CCCCC1 (centres undefined),inactive
5,CC(C)(O[C@@H]1O[C@H](CO)[C@@H](O)[C@H](O)[C@H]1O)C(OC(=O)/C=C\c1ccc(O)cc1)C(=O)OCc1ccc(O[C@@H]2O[C@H](CO)[C@@H](O)[C@H](O)[C@H]2O)cc1 (some centres undefined),inactive
6,CC1(C)CC[C@]2(C(=O)O[C@@H]3O[C@H](CO)[C@@H](O)[C@H](O)[C@H]3O)CC[C@]3(C)C(=CCC4[C@@]5(C)C[C@@H](O)[C@H](O)C(C)(C)C5[C@H](O)C[C@]43C)[C@@H]2[C@@H]1O (some centres undefined),inactive
7,Cc1ccccc1-n1c([C@H](C)Nc2nc(N)nc3nc[nH]c23)nc2cccc(C)c2c1=O,inactive
8,C=C1C(=O)OC2CC(C)=C(C(C)CCCO)C(O)C12 (centres undefined),inactive
9,C[C@@H]1C[C@@H]([C@@H](O)C(C)(C)O)O[C@H]2C[C@@]3(C)C(=C12)C[C@H](O)[C@H]1[C@@]2(C)CCC(=O)C(C)(C)C2CC[C@@]13C (some centres undefined),inactive
10,CC(C)=CCc1cc(C(O)C2NC(=O)CNC(=O)C(Cc3c[nH]c4ccccc34)NC(=O)C3CCCN3C(=O)CNC(=O)C(C(C)C)NC(=O)CNC2=O)ccc1O (centres undefined) (cyclo(G[X4]GVGPW); configuration not given here),inactive
11,CC(C)(C)NS(=O)(=O)c1cncc(-c2cc(F)c3nc(N)nn3c2)c1,inactive
12,COC(C(=O)N1Cc2[nH]nc(NC(=O)c3ccc(N4CCN(C)CC4)cc3)c2C1)c1ccccc1 (centres undefined),inactive
13,O=C(COc1cccc2c(=O)[nH]ccc12)c1ccccc1,inactive
14,O=C1CCC(c2ccccc2)(C2CCN(Cc3ccc(I)cc3)CC2)C(=O)N1 (centres undefined),inactive
15,CC(C)=CCC[C@](C)(O[C@@H]1O[C@H](CO)[C@@H](O)[C@H](O)[C@H]1O)[C@H]1CC[C@]2(C)[C@@H]1[C@H](O)CC1[C@@]3(C)CC[C@H](O)C(C)(C)C3[C@@H](O[C@@H]3O[C@H](CO)[C@@H](O)[C@H](O)[C@H]3O)C[C@]12C (some centres undefined),inactive
16,COc1c2c(cc3c1-c1c(cc4c(c1OC)OCO4)CC(C)C(C)C3)OCO2 (centres undefined),inactive
17,O=C(CN1C(=O)C2(CCCC2)NCC1c1cc(F)cc(F)c1)Nc1ccc2c(c1)CC1(C2)C(=O)Nc2ncccc21 (centres undefined),inactive
18,C[C@H]1CC[C@@]2(OC1)O[C@H]1CC3C4CC[C@H]5C[C@@H](O)[C@H](O)C[C@]5(C)C4=CC(=O)[C@]3(C)[C@H]1[C@@H]2C (some centres undefined),inactive
19,C=CC[C@]12C[C@@H](OC)C(=O)C(OC)=C1O[C@@H](c1cc(OC)c3c(c1)OCO3)[C@@H]2C,inactive
